According to the supplement of paper PMC12645437, “Orthogonal IMiD-Degron Pairs Induce Selective Protein Degradation in Cells” (ACS Chemical Biology, 2025):
Over roughly 8,300 sequences, “log2 fold change of degron read counts, EGFP-low vs EGFP+ sorted cells (limma voom), compound-induced degradation” has its median near -1.1; the highest 2% begin near 3.2. The full list was thinned out, with the highest values kept by preference.

T1: CRBN, Q96SW2
T1 chain: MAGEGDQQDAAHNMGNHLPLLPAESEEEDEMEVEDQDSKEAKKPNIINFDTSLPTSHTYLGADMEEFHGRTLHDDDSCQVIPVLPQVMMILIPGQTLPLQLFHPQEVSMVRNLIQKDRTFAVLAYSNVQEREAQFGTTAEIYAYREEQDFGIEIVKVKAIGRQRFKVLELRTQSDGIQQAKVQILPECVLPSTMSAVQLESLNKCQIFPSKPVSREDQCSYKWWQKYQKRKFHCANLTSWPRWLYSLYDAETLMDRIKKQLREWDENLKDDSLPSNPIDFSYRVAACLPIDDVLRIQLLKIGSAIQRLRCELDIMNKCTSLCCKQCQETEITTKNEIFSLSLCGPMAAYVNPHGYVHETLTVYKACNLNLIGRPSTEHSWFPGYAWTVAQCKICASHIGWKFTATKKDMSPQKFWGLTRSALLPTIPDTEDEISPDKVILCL


Target: T1, CRBN, Q96SW2
Assay: log2 fold change of degron read counts, EGFP-low vs EGFP+ sorted cells (limma voom), compound-induced degradation; higher = more compound-induced degradation of the degron-EGFP fusion; degrons are variants of IKZF1/3 zinc finger 2; compound dose not given here
Details: Jurkat, 18 h
[1] = compound: compound 19 (5-tert-butyl-thalidomide)
[2] = compound: compound 22 (5-morpholino-thalidomide)
[3] = compound: compound 33 (diphenyl IMiD analogue)
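Also: pooled lentiviral library of zinc finger degron-EGFP fusions in mCherry-positive Jurkat cells, FACS-sorted after compound exposure, with degron abundance counted by next-generation sequencing.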

Sequence	log2 fold change of degron read counts [1]	log2 fold change of degron read counts [2]	log2 fold change of degron read counts [3]	log2 fold change of degron read counts (compound: thalidomide)
FKCNICGATFTQKGNLLRHIKL [46F_47K_49N_50I_52G_53A_54T_55F_67L_, Q9UKT9]	-2.19	-2.52	-3.31	-1.21
FACDICGAGFTQKGNLLRHIKL [46F_47A_49D_50I_52G_53A_54G_55F_67L_, Q9UKT9]	2.54	0.463	-0.84	-1.45
FECPICGRFFTQKGNLLRHIKL [46F_47E_49P_50I_52G_53R_54F_55F_67L_, Q9UKT9]	-1.85	-1.84	-0.566	0.632
FFCEICGHTFTQKGNLLRHIKL [46F_47F_49E_50I_52G_53H_54T_55F_67L_, Q9UKT9]	-2.85	-2.26	-2.37	-2.09
FYCEQCGALFTQKGNLLRHIKL [46F_47Y_49E_50Q_52G_53A_54L_55F_67L_, Q9UKT9]	-0.0809	0.128	-0.131	-1.75
FYCPICGRAFTQKGNLLRHIKL [46F_47Y_49P_50I_52G_53R_54A_55F_67L_, Q9UKT9]	-3.1	-2.69	-2.69	-3.4
FHCPQCGATFTQKGNLLRHIKL [46F_47H_49P_50Q_52G_53A_54T_55F_67L_, Q9UKT9]	-1.34	-1.81	0.0255	-1.77
FRCDVCGAEFTQKGNLLRHIKL [46F_47R_49D_50V_52G_53A_54E_55F_67L_, Q9UKT9]	-2.43	-1.82	0.12	-1.26
